Measurements published in PubChem BioAssay.
The source made the active and inactive calls. Unless noted, no rule for the calls is given here.

Experiments:
[1] = compound effects on lung adenocarcinoma cell viability – A549, calcein-AM fluorescence, 48 h, basal, profiling panel (AID 1162); details: higher = more signal; also: test concentration not given here
[2] = compound effects on differentiated 3T3-L1 adipocyte viability – cell-based, 3T3-L1 adipocytes, calcein-AM fluorescence, 48 h, basal, profiling panel (AID 1163); details: 3T3-L1 adipocytes viability, higher = more signal; also: test concentration not given here
[3] = compound effects on hepatocellular carcinoma cell viability – HepG2, calcein-AM fluorescence, 48 h, basal, profiling panel (AID 1164); details: higher = more signal; also: test concentration not given here
[4] = compound effects on multiple myeloma cell viability – MM1S, calcein-AM fluorescence, 48 h, basal, profiling panel (AID 1165); details: higher = more signal;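 also: viability of MM1S multiple myeloma cells under basal unstimulated conditions; test concentration not given here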
[5] = calcein-AM signal in unstimulated myeloma cells – cell-based, calcein-AM fluorescence, 48 h, PK04 Diversity Set, profiling panel (AID 1166); details: RPMI8226 myeloma viability, higher = more signal;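 also: cells grown under basal conditions without added stimulus; test concentration not given here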
[6] = JC-1 mitochondrial signal, unstimulated HepG2 cells – cell-based, JC-1 fluorescence, 24 h, 100 nL compound, profiling panel (AID 1167); details: HepG2 mitochondrial potential, higher = more signal; also: test concentration not given here
[7] = JC-1 mitochondrial signal, unstimulated adipocytes – cell-based, JC-1 fluorescence, 3T3-L1 adipocytes, 24 h, 100 nL compound, profiling panel (AID 1168); details: JC-1 mitochondrial fluorescence, higher = more signal, called active from +8 up or from −8 down; also: test concentration not given here
[8] = JC-1 mitochondrial signal, unstimulated myeloma cells – cell-based, JC-1 fluorescence, RPMI8226, 24 h, 100 nL compound, profiling panel (AID 1169); details: JC-1 mitochondrial potential fluorescence, higher = more signal; also: test concentration not given here
[9] = JC-1 mitochondrial signal, unstimulated MM1S myeloma – cell-based, JC-1 fluorescence, 24 h, 100 nL compound, profiling panel (AID 1170); details: MM1S mitochondrial potential, higher = more signal; also: test concentration not given here
[10] = resazurin metabolic signal in A549 cells – cell-based, resazurin fluorescence, 24 h, PK04 Diversity Set, profiling panel (AID 1171); details: A549 viability, higher = more signal, called active from +8 up or from −8 down; also: test concentration not given here
[11] = resazurin metabolic signal in HepG2 cells – cell-based, resazurin fluorescence, 24 h, PK04 Diversity Set, profiling panel (AID 1172); details: HepG2 viability, higher = more signal; also: test concentration not given here
[12] = budding yeast growth changes without added modifier – OD600, strain BY4716, 24 h, basal condition, primary screen (AID 1173); details: S. cerevisiae BY4716 growth, OD600, 24 h; higher = more signal, called active from +8 up or from −8 down
[13] = viability profiling in MM1S myeloma cells – cell-based, resazurin fluorescence, basal, 24 h, PK04 Diversity Set, profiling panel (AID 1174); details: higher = more signal, called active from +8 up or from −8 down; also: test concentration not given here
[14] = target: Dihydroorotate dehydrogenase (quinone), mitochondrial (Plasmodium falciparum (isolate 3D7)) (UniProt Q08210); assay: inhibition of P. falciparum DHODH – biochemical, C-terminal His tag, absorbance 600 nm, primary screen (AID 1175); details: PfDHODH enzyme, DCIP absorbance 600 nm; higher = more signal, called active from +8 up or from −8 down;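 also: recombinant parasite enzyme with a five histidine tag at its C terminus; test concentration not given here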
[15] = inhibition of PAO1 biofilm formation – strain PAO1, LB-PBS medium, absorbance 600 nm, primary screen (AID 1176); also: test concentration not given here; details: P. aeruginosa PAO1 growth/biofilm, A600, 12 h; higher = more signal
[16] = growth modulation of vineyard yeast isolate – strain RM11-1a, OD600, basal, 24 h, primary screen (AID 1177);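 also: cultures grown under basal conditions with no added stressor; test concentration not given here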; details: S. cerevisiae RM11-1a growth, OD600, 24 h; higher = more signal, called active from +8 up or from −8 down
[17] = growth of efflux-deficient E. coli DRC39 – strain DRC39, OD650, 24 h, E. coli filamentation inducers, primary screen (AID 1178);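 also: growth measured as culture turbidity by optical density at 650 nm; test concentration not given here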; details: E. coli DRC39 acrAB, higher = more signal, called active from +8 up or from −8 down
[18] = growth of efflux-deficient E. coli DRC39 – strain DRC39, OD650, 48 h, E. coli filamentation inducers, primary screen (AID 1179);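 also: screen aims at cell division blockers that make cells filament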; details: E. coli DRC39 delta-acrAB growth, higher = more signal, called active from +8 up or from −8 down
[19] = viability profiling in RPMI8226 myeloma cells – cell-based, resazurin fluorescence, basal, 24 h, PK04 Diversity Set, profiling panel (AID 1180); details: higher = more signal;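 also: RPMI8826 multiple myeloma cell line at 5000 cells per well; test concentration not given here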
[20] = target: E3 ubiquitin-protein ligase XIAP (Homo sapiens) (UniProt P98170); assay: small molecules binding XIAP protein – biophysical, small-molecule microarray, fluorescence 635 nm, primary screen (AID 1181); details: higher = more signal;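 also: score merges 667 nm emission and signal to noise over triplicate slides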
E3 ubiquitin-protein ligase XIAP (Homo sapiens), sequence (P98170 whole entry, looked up): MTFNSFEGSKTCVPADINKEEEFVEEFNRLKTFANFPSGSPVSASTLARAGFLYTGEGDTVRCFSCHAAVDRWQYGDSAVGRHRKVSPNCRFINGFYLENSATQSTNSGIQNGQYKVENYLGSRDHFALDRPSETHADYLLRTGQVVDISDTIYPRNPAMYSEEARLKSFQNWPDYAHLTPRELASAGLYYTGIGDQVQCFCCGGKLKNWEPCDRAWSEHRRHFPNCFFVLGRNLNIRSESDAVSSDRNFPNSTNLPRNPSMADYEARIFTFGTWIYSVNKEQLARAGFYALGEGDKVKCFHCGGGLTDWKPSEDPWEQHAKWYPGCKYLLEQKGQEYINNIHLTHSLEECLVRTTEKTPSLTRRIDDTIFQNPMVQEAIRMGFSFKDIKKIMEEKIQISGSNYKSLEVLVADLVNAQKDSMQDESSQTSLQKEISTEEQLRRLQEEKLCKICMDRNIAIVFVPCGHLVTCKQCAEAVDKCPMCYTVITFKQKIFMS

Dihydroorotate dehydrogenase (quinone), mitochondrial (Plasmodium falciparum (isolate 3D7)), sequence (Q08210 whole entry, looked up): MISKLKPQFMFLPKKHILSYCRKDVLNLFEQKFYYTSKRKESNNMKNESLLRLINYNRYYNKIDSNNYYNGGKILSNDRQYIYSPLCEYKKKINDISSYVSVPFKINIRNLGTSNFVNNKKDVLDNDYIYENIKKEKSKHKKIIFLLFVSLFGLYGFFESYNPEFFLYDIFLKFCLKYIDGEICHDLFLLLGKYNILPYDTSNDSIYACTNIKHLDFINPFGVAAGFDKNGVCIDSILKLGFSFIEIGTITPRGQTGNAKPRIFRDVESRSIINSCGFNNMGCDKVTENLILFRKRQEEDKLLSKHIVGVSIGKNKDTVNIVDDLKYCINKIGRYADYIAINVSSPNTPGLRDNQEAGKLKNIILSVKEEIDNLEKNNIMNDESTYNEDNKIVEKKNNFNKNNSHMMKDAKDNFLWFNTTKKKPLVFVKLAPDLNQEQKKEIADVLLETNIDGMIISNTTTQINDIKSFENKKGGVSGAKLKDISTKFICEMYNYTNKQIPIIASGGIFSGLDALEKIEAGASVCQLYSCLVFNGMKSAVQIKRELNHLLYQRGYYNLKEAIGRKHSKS

| Structure (SMILES) | z-score [1] | z-score [2] | z-score [3] | z-score [4] | z-score [5] | z-score [6] | z-score [7] | z-score [8] | z-score [9] | z-score [10] | z-score [11] | z-score [12] | z-score [13] | composite z-score [14] | z-score [15] | z-score [16] | z-score [17] | z-score [18] | z-score [19] | composite z-score [20] |
| --- | --- | --- | --- | --- | --- | --- | --- | --- | --- | --- | --- | --- | --- | --- | --- | --- | --- | --- | --- | --- |
| O=C(NCc1ccccc1)[C@@H]1c2ccccc2C(=O)N(Cc2cc(F)cc(C(F)(F)F)c2)[C@H]1c1ccc(CO)cc1 | 1.5 | -0.115 | 1.37 | 0.105 | -0.161 | 1.88 | 0.079 (inactive) | 0.79 | -0.511 | -0.811 (inactive) | -0.745 | -0.633 (inactive) | -0.569 (inactive) | 0.131 (inactive) | 0.472 (inactive) | -0.517 (inactive) | 0.771 (inactive) | 0.675 (inactive) | 0.127 | -0.0207 |
| C=C(C(=O)CC[C@H](OC(=O)c1cccnc1)c1ccccc1OCCO)C(C)C | 0.219 | -0.602 | -0.967 | -2.21 | -1.69 | -1.45 | 0.31 (inactive) | -0.742 | -0.477 | 0.626 (inactive) | 0.3 | -0.993 (inactive) | -1.5 (inactive) | -0.429 (inactive) | 0.686 (inactive) | -0.237 (inactive) | 0.283 (inactive) | 0.237 (inactive) | -2.14 | -0.0994 |
| CN(C)CCCC[C@@H]1NC(=O)[C@H]2C[C@@H](C(=O)NCCCCCNC(=O)CS)[C@@H](c3ccc(O)cc3)N2C1=O | -0.294 | -0.478 | -0.0888 | 0.201 | -0.285 | 1.68 | -0.143 (inactive) | -0.319 | 0.543 | -0.358 (inactive) | -0.0707 | -0.691 (inactive) | 0.518 (inactive) | 0.419 (inactive) | -0.13 (inactive) | -0.158 (inactive) | -0.297 (inactive) | 0.326 (inactive) | 0.108 | -0.0344 |
| C=C(COC)/C(=C/C[C@H](OC(C)=O)c1ccccc1OCCO)c1cnc2ccccc2c1 | 0.406 | -0.309 | -0.738 | -2.08 | -1.32 | 1.4 | -1.34 (inactive) | -0.439 | -0.62 | -0.0424 (inactive) | -0.192 | 1.36 (inactive) | -0.885 (inactive) | -2.14 (inactive) | 1.57 (inactive) | 1.19 (inactive) | -0.447 (inactive) | -0.334 (inactive) | -0.784 | -0.173 |
| [N-]=[N+]=Nc1ccccc1[C@@H]1OC(c2ccc(OCCCO)cc2)=N[C@]1(CCS(=O)(=O)c1ccccc1)C(=O)O | 0.926 | -0.149 | 0.846 | -0.57 | -1.47 | -3.18 | -1.07 (inactive) | -0.373 | -1.17 | 0.343 (inactive) | 0.97 | -0.14 (inactive) | -0.3 (inactive) | -23.4 (active) | -0.884 (inactive) | 0.82 (inactive) | 0.277 (inactive) | 0.82 (inactive) | 0.205 | 0.125 |
| CCN(CC)c1ccc(N2CC=CC34O[C@@H]5/C=C\CCC(C)OC(=O)C5[C@H]3C(=O)N(CCCCCCO)[C@@H]4C2=O)cc1 (stereo not given in full) | 1.21 | -1.09 | 0.674 | 1.57 | 0.153 | 1.25 | -1.02 (inactive) | 0.0282 | 0.846 | 0.606 (inactive) | -0.105 | -0.0746 (inactive) | 0.384 (inactive) | -0.788 (inactive) | -0.497 (inactive) | 0.251 (inactive) | 1.37 (inactive) | 1.59 (inactive) | 1.56 | -0.0545 |
| O=C1O[C@H](c2ccccc2)[C@H](c2ccccc2)N2[C@H]1[C@@H](C(=O)N1CCCCCCC1)[C@]1(C(=O)Nc3ccc(C#CC4=CCCCC4)cc31)[C@H]2c1ccc(O)cc1 | -0.674 | 1.01 | -0.0827 | -0.181 | -0.773 | -1.28 | 0.634 (inactive) | -0.179 | -1.28 | 0.327 (inactive) | 0.693 | -0.63 (inactive) | -0.693 (inactive) | -0.744 (inactive) | 0.485 (inactive) | -0.668 (inactive) | -0.182 (inactive) | -1.53 (inactive) | -0.0437 | 3.33 |
| CO[C@H]1O[C@H](CO)[C@@H](OC(=O)Nc2ccccc2-c2ccccc2)[C@H](OC(=O)Nc2ccccc2-c2ccccc2)[C@H]1OC(=O)Nc1ccccc1-c1ccccc1 | -1.46 | 1.22 | -1.31 | -1.4 | -1.44 | -0.0136 | 0.908 (inactive) | -0.87 | 0.116 | -2.56 (inactive) | -1.04 | 1.95 (inactive) | -1.6 (inactive) | -0.236 (inactive) | 1.45 (inactive) | 4.43 (inactive) | 0.494 (inactive) | -0.0039 (inactive) | -1.6 | 1.26 |
| CC(=O)NCCCC[C@@H]1NC(=O)[C@@H]2C[C@H](C(=O)NCCCCCC[N+](C)(C)C)[C@H](c3cccc(OCCO)c3)N2C1=O | -0.339 | -0.547 | -0.231 | -0.241 | 0.397 | -1.51 | -0.0349 (inactive) | 0.226 | -0.12 | 0.481 (inactive) | -0.29 | 1.05 (inactive) | -0.147 (inactive) | -0.908 (inactive) | 0.118 (inactive) | 1.44 (inactive) | -0.119 (inactive) | -0.42 (inactive) | -0.536 | -0.36 |
| CCCC[C@@H]1C[C@H]1[C@@H](NC(=O)c1ccccc1)c1ccc(-c2ccccc2)cc1 | -1.54 | -1.15 | -3.24 | -2.55 | -4.26 | -3.59 | -0.49 (inactive) | -0.568 | -2.19 | -1.31 (inactive) | -2.26 | -0.552 (inactive) | -2.24 (inactive) | -0.297 (inactive) | 0.122 (inactive) | 0.219 (inactive) | -0.499 (inactive) | -0.293 (inactive) | -3.64 | 1.14 |
